Compound activity as filed in PubChem BioAssay.
HCMV antiviral – qHTS Assay for inhibitors of the human cytomegalovirus (HCMV) | HFF cells, HCMV-luciferase reporter, 72 h; stronger effect = lower value | activity change, negative = inhibition, % at 57.5 µM | 410,000 tested, 4.5% active; in the data active = activity change below about -60%; inconclusive = no clear call, values can overlap the other calls; inactive = above about -39%
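Screen run at 2 compound doses on HFFs infected with reporter HCMV, MOI 1 PFU/cell. Luciferase activity from cell lysates at 72 h post infection gave inhibition relative to buffer-only and Salinomycin wells.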
Marburg entry inh – qHTS for inhibitors of binding or entry into cells for Marburg Virus; Marburg virus pseudotyped entry inhibition, cell reporter; Potency, µM (highest dose often 37.8 µM), for the others: top-dose activity change, negative = inhibition, most hits filed as inhibitors; 300,000 tested, 1.8% active; calls by dose curve; tested in HEK293 cells; note: potency is the fitted concentration of half-maximal effect
LASV entry inh – qHTS for Inhibitors of binding or entry into cells for Lassa Virus; AID 540256, 2011; 300,000 tested, 1.2% active; Lassa virus pseudotype entry inhibition, cell reporter; Potency, µM (series often up to 37.9 µM), for inactives: top-dose activity change, negative = inhibition, actives largely listed as inhibitors; calls by dose curve; tested in HEK293 cells; note: potency is the fitted concentration of half-maximal effect; nearly all actives have a fitted effect of over 50% in size
VACV mCherry inh – qHTS for Stage-Specific Inhibitors of Vaccinia Orthopoxvirus: mCherry Reporter Primary qHTS; 310,000 tested, 0.63% active; Vaccinia virus mCherry reporter infection, fluorescence; AID 720579, 2013; Potency, µM (doses to about 36.5 µM), for inactives: at the top dose activity change, negative = inhibition, most hits filed as inhibitors; calls by dose curve; tested in A549 cells; note: potency is the fitted concentration of half-maximal effect; nearly all actives have a fitted effect of over 35% in size
FMDV inh – High Throughput Screening for Foot and Mouth Disease Virus Antivirals; FMDV antiviral cell-based qHTS; Potency, µM (top dose mostly 57.9 µM), inactives show at the highest dose activity change, negative = inhibition, usual class: inhibitors; 410,000 tested, 1.2% active; calls by dose curve; tested in HEK293T cells; note: read-out not given here; potency is the fitted concentration of half-maximal effect; nearly all actives have a fitted effect of over 45% in size
Vaccinia Venus – qHTS for Stage-Specific Inhibitors of Vaccinia Orthopoxvirus: Venus Reporter Primary qHTS; Vaccinia virus Venus reporter expression, fluorescence; AID 720580, 2013; 330,000 tested, 0.46% active; Potency, µM (titrated, usually from 36.5 µM), for the others: at the highest dose activity change, negative = inhibition, actives largely listed as inhibitors; calls by dose curve; tested in A549 cells; note: potency is the fitted concentration of half-maximal effect; nearly all actives have a fitted effect of over 30% in size
Starred values were filed as active, the others as inactive; i = inactive; ? = inconclusive; / = no result given; ! = repeats disagree; [ ] = dose if it differs, or a comment. This is a sample that favours compounds with a hit; in the whole collection about 6.5% have one here. % is set by controls: 0 for no effect and ±100 for the full control effect.

SMILES	HCMV antiviral	Marburg entry inh	LASV entry inh	VACV mCherry inh	FMDV inh	Vaccinia Venus
CCOC(=O)/C=C/C(=O)Nc1ccc(-c2nnc3n2CCCCC3)cc1	11	/	/	/	-7%	/
O=C(c1ccc(OC2CCN(CCc3ccccc3)CC2)cc1)N1CCCC(CCCO)C1 (centres undefined)	-15	/	/	/	-16%	/
COc1cccc(/C=C/C(=O)Nc2ccc(OC)nc2)c1	-66*	8%	?	-19%	6%	-14%
C[C@@H]1C[C@H](Nc2ccccc2)c2ccccc2N1C(=O)c1cccnc1	-20	10µM*	?	/	?	?
Cc1ccc(NC(=O)CSc2ccc3nnc(CCNS(=O)(=O)c4ccccc4)n3n2)cc1Cl	-32	/	21%[46.1 µM]	-8%	-27%	-7%
COc1ccc(C(=O)c2oc3ccccc3c2NC(=O)COc2cccc(C)c2C)cc1	13	?	-7%[46.1 µM]	-15%	0%	-8%
COc1c(O)ccc(/C=N\NC(=O)c2ccc3c(c2)OCO3)c1[N+](=O)[O-]	65	/	/	/	51%	/
C=COC[C@H]1CN2[C@@H](CC[C@@H](C)[C@@H]2c2ccc(Br)cc2)C(=O)O1	/	-1%[14.2 µM]	/	/	/	/
Cc1ccc(S(=O)(=O)N2CCOCC2)cc1C(=O)O	3	-2%	-12%	/	6%	/
Cc1ccc2nc(-c3ccncc3)cc(-c3ccccc3)c2c1	6	13µM*	-1%	/	0%	/
CC(=O)NC(c1ccc2ccccc2c1)c1ccc2cccnc2c1O (centres undefined)	-98*	?	?	?	-13%	?
NC1=NN(c2c(Cl)cc(Cl)cc2Cl)C(=O)C1	-15	1%	-21%	-4%	-17%	-2%
CCCNC(=O)C(CC)NC(=O)c1cccc([N+](=O)[O-])c1 (centres undefined)	12	/	/	-2%	-7%	-3%
Cc1ccccc1CN1CC2=C(CCN(Cc3ccccc3)C2=O)N2CCN=C12	-99*	/	/	-25%	-20%	-8%
COc1ccccc1C(=O)Nc1nnc(-c2ccc3c(c2)CCCC3)o1	-76*	/	/	-4%	55%	-3%
CCN(CC)c1ccc(/C=N/NC(=O)c2cccc(S(=O)(=O)N3CCOCC3)c2)c(O)c1	-75*	?	?	1.8µM*	?	?
N#CCC(=O)N/N=C/c1ccc(Cl)cc1	-24	-1%[46.1 µM]	2%	-25%	10%	-10%
COc1cccc2c1OC[C@@H](CO)[C@H]2N(C)C(=O)Nc1ccc(Cl)cc1Cl	-62*	-24%	-30%	i	-2%	-18%
CC(=O)N1CCc2cc(NC(=O)C3(C)CCN3Cc3ccc(C(C)C)cc3)ccc21 (centres undefined)	-2	/	/	-20%	?	-16%
COC(=O)[C@@]1(C=C2c3ccc(F)cc3[C@@H](OC)[C@@H]2C)[C@@H]2C=CC[C@@H]21	/	-19%[14.2 µM]	/	/	/	/
COc1ccc(NC(=O)c2cnc(SC)n2-c2ccc(F)cc2)c(OC)c1	9	13µM*	?	i	?	-7%
COc1ccc(C(=O)c2c(C)oc3ccc(O)c(CN4CCOCC4)c23)cc1	-34	21µM*	?	/	17%	/
O=C(NCCN1CCC(n2c(=O)[nH]c3ccccc32)CC1)N1c2ccccc2Sc2ccccc21	-29	/	/	?	-5%	-29%
CCC(C)SCc1nc2ccccc2[nH]1 (centres undefined)	-63*	7%	2%	-16%[1.46 µM]	2%	-17%
O=C(NC(Nc1nc2ccc([N+](=O)[O-])cc2s1)(C(F)(F)F)C(F)(F)F)c1ccccc1Cl	?	?	1.6µM*	/	2.5µM*	/
SMILES	HCMV antiviral	Marburg entry inh	LASV entry inh	VACV mCherry inh	FMDV inh	Vaccinia Venus
Cc1csc(NC(=O)c2cnc3ccccc3n2)n1	-30	5.6µM*	?	3%	?	8%
COC(=O)c1cc(=O)n(CCc2ccccc2)c(=Nc2ccc(F)cc2)s1	-36	/	/	11%	?	-5%
CC(C)[C@@H]1Cc2[nH]c(=S)[nH]c(=O)c2[C@H](C)O1	3	/	/	38%	-20%	0%
c1csc(CNc2ncnc3sccc23)c1	-79*	-29%	?	/	?	/
CCn1c(SCC(=O)N/N=C/c2c[nH]c3ccccc23)nnc1-c1ccc(C(C)(C)C)cc1	-75*	?	4.5µM*	?	?	-25%
c1ccc(C(NCCNC(c2ccccc2)c2ccccc2)c2ccccc2)cc1	-7	8.2µM*	?	/	-17%	/
CC(NC(=O)c1cc(Br)cs1)C1CCCO1 (centres undefined)	56	5%	9%	-20%	4%	-19%
CC(=O)Nc1cc(-c2cccc(C(=O)NCCN(C)C)c2)cn2c(-c3cccc(C(F)(F)F)c3)cnc12	-100*	/	/	?	-21%	?
COc1ccc(C[C@H]2CN3C(=NC[C@H]3Cc3ccccc3)N2CCNC(=O)c2ccc(C)c(Br)c2)cc1	/	/	/	?	?	14µM*
COCCn1c(N)c(S(=O)(=O)c2cccs2)c2nc3ccccc3nc21	/	-5%	23%	i	/	-14%
Cc1cccc(C)c1-n1ncc(C(=O)N2CCN(c3ccccc3)CC2)c1C1CCN(C(=O)OC(C)(C)C)CC1	15	/	?	i	?	-10%
CCOc1ccc(Cl)cc1CSc1n[nH]c(C)n1	-72*	0%[46.1 µM]	-4%	-14%	-17%	-13%
COc1cc(SC)ccc1C(=O)Nc1cccc(C)n1	30	10µM*	8.9µM*	i	-27%	-18%
Cc1no[n+]([O-])c1COc1ccccc1/C=N/n1nnnc1N	-75*	?	?	?	-19%	?
O=C(O)c1ccc(S(=O)(=O)NC2CCCc3ccccc32)cc1 (centres undefined)	7	1%	-7%	i	-21%	-8%
NC(=O)c1ccsc1NC(=O)CCc1ccccc1	5	/	/	/	42%	/
CCc1cc(Cn2nc(-c3ccccc3)cc2C(=O)O)on1	11	/	/	i	-11%	-8%
O=C(CNCC(=O)Nc1ccc(F)c(F)c1F)Nc1ccc(F)c(F)c1F	-83*	/	/	/	-4%	/
CN1c2ccccc2C(C)(C)C12C=Cc1cc(O)ccc1O2 (centres undefined)	-38	?	15µM*	i	/	63%
Cn1cc(/C=N/NC(=O)COc2ccccc2[N+](=O)[O-])c2ccccc21	-64*	-38%	24%	/	-13%	/
O=C(CNC(=O)c1ccccc1)OCC(=O)c1ccc2ccccc2c1	/	/	/	17%	/	13%
